Measurements: paper PMC4336329 (PLoS ONE, 2015)
Out of some 310,000 compounds screened, about 14,000 (4.5%) showed an effect of 50% or more. The effect is printed as a negative number. This is one part of a sample in which strong results are shown more often than they occur.

Target: human ether-à-go-go-related gene (hERG) potassium channel (human, UniProt Q12809)
Assay: primary screen, population patch clamp on CHO cells stably expressing hERG; higher = less effect of the substance
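Further: peak tail current of the secondary pulse compared with the same well before compound.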

human ether-à-go-go-related gene (hERG) potassium channel, sequence (Q12809 whole entry, looked up): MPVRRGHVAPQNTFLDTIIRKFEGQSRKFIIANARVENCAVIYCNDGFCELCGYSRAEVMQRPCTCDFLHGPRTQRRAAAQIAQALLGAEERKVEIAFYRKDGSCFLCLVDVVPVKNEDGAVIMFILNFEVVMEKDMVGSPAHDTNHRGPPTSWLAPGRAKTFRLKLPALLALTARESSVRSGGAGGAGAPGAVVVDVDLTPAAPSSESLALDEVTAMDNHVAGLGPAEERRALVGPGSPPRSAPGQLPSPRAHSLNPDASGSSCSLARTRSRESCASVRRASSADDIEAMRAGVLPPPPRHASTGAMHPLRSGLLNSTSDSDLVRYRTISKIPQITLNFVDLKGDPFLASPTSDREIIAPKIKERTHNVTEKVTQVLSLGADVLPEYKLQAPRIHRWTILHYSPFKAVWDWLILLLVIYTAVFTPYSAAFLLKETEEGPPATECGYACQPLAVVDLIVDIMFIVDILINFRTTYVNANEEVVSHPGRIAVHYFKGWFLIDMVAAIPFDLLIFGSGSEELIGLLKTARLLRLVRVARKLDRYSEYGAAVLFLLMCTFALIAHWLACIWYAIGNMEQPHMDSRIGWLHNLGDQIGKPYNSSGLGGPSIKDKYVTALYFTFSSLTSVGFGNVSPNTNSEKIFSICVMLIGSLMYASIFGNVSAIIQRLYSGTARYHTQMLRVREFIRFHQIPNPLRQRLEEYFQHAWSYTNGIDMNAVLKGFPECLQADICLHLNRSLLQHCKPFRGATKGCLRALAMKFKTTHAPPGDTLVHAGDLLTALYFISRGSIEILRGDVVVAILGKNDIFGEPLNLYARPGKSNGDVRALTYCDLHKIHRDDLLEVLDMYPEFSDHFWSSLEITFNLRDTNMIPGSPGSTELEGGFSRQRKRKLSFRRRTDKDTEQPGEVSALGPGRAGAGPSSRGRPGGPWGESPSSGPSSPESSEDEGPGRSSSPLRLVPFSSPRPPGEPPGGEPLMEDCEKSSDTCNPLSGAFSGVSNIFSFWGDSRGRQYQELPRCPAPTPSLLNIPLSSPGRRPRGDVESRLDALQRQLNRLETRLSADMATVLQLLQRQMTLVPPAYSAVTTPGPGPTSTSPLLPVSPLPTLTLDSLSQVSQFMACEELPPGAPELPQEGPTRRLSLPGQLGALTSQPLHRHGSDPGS

Structure (SMILES) | hERG current change (%, negative = inhibition) at 10uM
CCN(CC)CCCNC(=S)N(Cc1cccnc1)Cc1cc2cc(C)cc(C)c2[nH]c1=O | 22.9%
O=C1N=C(N2CCN(c3ccccc3)CC2)S/C1=C\c1ccco1 | -66.1%
COC(=O)c1ccc(C(=O)NC2CCCc3c2cnn3-c2ccc(C)c(C)c2)cc1 (centres unmarked) | 6.54%
COc1ccc(S(=O)(=O)N2CCCCC2)cc1NC(=O)c1cc([N+](=O)[O-])ccc1N1CCOCC1 | -30.4%
CC1(c2nnc(Cc3ccccc3)o2)CC(c2cccc([N+](=O)[O-])c2)=NO1 (centres unmarked) | -7.45%
CN1CCCN(C(=O)c2cc(-c3ccc(Cl)c(Cl)c3Cl)nc3ccccc23)CC1.Cl | -69%
COc1cccc(/C=N/NC(=O)CNC(=O)c2ccc3c(c2)OCCO3)c1O | -0.701%
CCC(C)[C@H](NC(=O)C1CCN(C(=O)[C@H](Cc2ccccc2)NC(=O)OC(C)(C)C)CC1)C(=O)O (some centres unmarked) | -1.42%
Cc1nnc(SCC(=O)OC2CC(C)CCC2C(C)C)[nH]c1=O (centres unmarked) | 11.1%
COc1ccc(/C=C/C(=O)OCC(=O)Nc2cc(S(=O)(=O)N(C)C)ccc2Cl)cc1 | 28.4%
Cc1cccc(NC(=O)CN2CCN(C(=O)C3CCN(C(=O)/C=C/c4ccccc4)CC3)CC2)c1C | -73.9%
S=C(Nc1ccccc1)N1CCN(C2CCCCC2)CC1 | -2.89%
Fc1ccc(N2CCN(Cc3cn[nH]c3-c3ccccc3)CC2)cc1 | -59.2%
O=C(NCc1ccccc1)C12CN(Cc3ccccc3)CC1C(c1ccc([N+](=O)[O-])cc1)=NO2 (centres unmarked) | -67.1%
Nc1ccc2c(c1)ncn2CCCn1cnc2cc(N)ccc21 | -14.7%
COc1ccc(OC)c(C2=NOC(C(=O)NCc3cccs3)C2)c1 (centres unmarked) | -13.5%
COCCNCCCCOc1ccc(Br)cc1C.O=C(O)C(=O)O | -36.7%
CC1CN(C(=O)CSc2nc(N)cc(N)n2)CC(C)O1 (centres unmarked) | -10.3%
CCC1(C)Cc2c(sc3nnn(CC(=O)Nc4cccc5ccccc45)c(=O)c23)CO1 (centres unmarked) | 3.09%
CCCCN(C)Cc1c(C)[nH]c2c(ccc3ccccc32)c1=O | -73.6%
Cc1ccc(-c2noc(C3CCCN(C(=O)c4cccc([N+](=O)[O-])c4)C3)n2)o1 (centres unmarked) | -65%
COCCOC(=O)c1c(C)n(C)c2ccc(OC(=O)c3ccco3)cc12 | -2.37%

Structure (SMILES) | hERG current change (%, negative = inhibition) at 10uM
C=CCNc1nc2c(c(=O)[nH]c(=O)n2C)n1CCCCC | -12.1%
CCCN(Cc1nc(-c2ccc(Cl)cc2)no1)CC1CCCO1 (centres unmarked) | -8.15%
CCOc1ccc(NC(=O)CN2CCN(C3c4ccccc4-c4ccccc43)CC2)cc1 | -40.3%
CCc1ccccc1NC(=O)CC1SCCNC1=O (centres unmarked) | 26.3%
Cc1cc(NC(=O)C2CCN(S(=O)(=O)Cc3ccccc3)CC2)ccc1-n1cnnn1 | -9.11%
COCCCN(Cc1ccco1)C(=O)Cn1ncc2c(=O)oc3ccc(C)cc3c21 | -49.6%
C=CCN(CC(O)c1cccc([N+](=O)[O-])c1)C(C)CCc1ccccc1.Cl (centres unmarked) | -36.4%
O=C(Nc1sc2c(c1C(=O)O)CCCCC2)c1ccccc1 | 67.4%
COc1ccccc1C(C#N)N1N=C(C)CC1c1ccccc1 (centres unmarked) | 1.69%
Cn1c(SCC(=O)N/N=C/C=C/c2ccccc2[N+](=O)[O-])nc2ccccc21 | -1.36%
CN1CCN(CC(=O)Nc2cc(S(=O)(=O)N3CCOCC3)ccc2Cl)CC1 | 4.13%
CCN(CC)CCn1c(NCc2cccc(OC)c2)nc2ccccc21.Cl | -57.8%
CCCC1Cc2c(sc(N)c2C#N)CO1 (centres unmarked) | 2.5%
Cc1ccc(NC(=S)N(CCCN2CCCC2)Cc2cccn2Cc2ccc(Cl)cc2)cc1 | -22.9%
CCOCc1nnc(NC(=O)CSc2ccc(C)cc2)s1 | 6.61%
CC(C)C(C(=O)NC1CCCCC1)N(CC1CCCO1)C(=O)CNS(=O)(=O)c1ccc(F)cc1 (centres unmarked) | -7.17%
CCOC(=O)C1(CCC(C)C)CC(CSc2nc3ccccc3[nH]2)OC1=O (centres unmarked) | -25.2%
O=C(NCC1CCCO1)c1ccc(NC(=O)c2ccc([N+](=O)[O-])cc2)cc1 (centres unmarked) | -2.58%
CC(C)c1ccc(CN2CCN(C(=O)CSc3nnnn3C3CC3)CC2)cc1 | -28.1%
CCN(CC)c1ccc(NC(=O)CSc2ccsc2[N+](=O)[O-])c(C)c1 | 5.74%
Cl.NCCSC1CC(=O)N(c2ccc(F)cc2)C1=O (centres unmarked) | 17%
CSc1ccc(C2Nc3ccccc3-c3cc(C)nn32)cc1 (centres unmarked) | -3.75%

Structure (SMILES) | hERG current change (%, negative = inhibition) at 10uM
Cc1cc(NC(=O)CSCC(=O)Nc2cc(Cl)ccc2N2CCN(C)CC2)no1 | -25.7%
CC(=O)Nc1cccc(C(=O)OCc2csc(CC(=O)Nc3ccccc3C)n2)c1 | -14%
O=C(NCc1ccccc1Cl)c1ccc2c(=O)n(CC3CCCO3)c(=S)[nH]c2c1 (centres unmarked) | 10.1%
O=C(CC(c1ccccc1)c1cc(Cl)ccc1O)NCCCN1CCOCC1 (centres unmarked) | -50%
COc1cc(Cl)c(C)cc1NC(C)C(=O)Nc1cc(C(F)(F)F)ccc1N1CCOCC1 (centres unmarked) | -2.59%
Cc1c(C)c2ccc(OCC(=O)NCCCn3ccnc3)c(C)c2oc1=O | -32.7%
O=C(CCc1nc(-c2ccccc2)no1)NC1CCCCCC1 | 1.28%
CC1CCN(c2nc(CN3CCCCC3)nc3scc(-c4ccccc4)c23)CC1 | -75.5%
Cc1ccccc1NC(=O)Cc1nc(-c2ccc3ccccc3c2)cs1 | 6.09%
CSCC(=O)N1CCC(n2nccc2NC(=O)CCc2ccccc2)CC1 | 12.1%
CC(C)C(=O)N1CCN(c2ccccc2NC(=O)Cc2ccc(Cl)cc2)CC1 | -69.7%
Cc1cc(C)cc(SCc2noc(C(=O)NC(C)C)c2C(=O)O)c1 | 33.6%
Cc1ccc2ccc(C(Nc3ccccn3)c3ccccc3)c(O)c2n1 (centres unmarked) | -3.72%
O=C(Nc1ccnn1C1CCN(Cc2ccc(CO)o2)CC1)c1ccccc1Cl | -0.636%
COCCn1c(-c2ccc(Br)cc2)csc1=Nc1cccnc1 | -14.2%
CCc1c(C)nc2ncnn2c1N1CCC(C(=O)Nc2ccccc2)CC1 | -44.4%
Cc1c(C(=O)N2CCCCCC2)c(S(=O)(=O)Nc2cccc(F)c2)c(C)n1C | 9.56%
COc1cccc(CN(C)C(=O)c2cccc(OCc3ccccc3)c2)c1 | 13.1%
COC(=O)c1ccc(Oc2c(C)oc3cc(OCc4cnn(-c5ccccc5)c4)ccc3c2=O)cc1 | 1.08%
CCC1CCCCN1CC(=O)c1ccc(OC(F)F)cc1 (centres unmarked) | -77.7%
O=C(COC(=O)Cc1ccccc1)Nc1cc(S(=O)(=O)N2CCCCC2)ccc1Cl | -81.8%
N#Cc1ccc(-c2cn(-c3ccccc3)c3[n+]2CCCS3)cc1.[Br-] | 16.3%

Structure (SMILES) | hERG current change (%, negative = inhibition) at 10uM
O=C(CSc1nc2ccccc2c(=O)n1-c1ccccc1)NCc1ccc2c(c1)OCO2 | 3.23%
COc1ccc(Cn2nnnc2CN(CCCN2CCOCC2)Cc2cc3cc(OC)ccc3[nH]c2=O)cc1 | -42.7%
CNc1c([N+](=O)[O-])cnn1-c1ccc(C)cc1 | -2.24%
COc1cccc(-c2nn3c(-c4ccccn4)nnc3s2)c1 | -28%
CN1CCN(CCn2c(=S)[nH]c3ccccc3c2=O)CC1 | 6.07%
O=C(CCC1CCCC1)N1CCC(N2CCN(c3ccccc3)CC2)CC1 | -66.6%
N#Cc1c(N)n(-c2ccc(O)cc2)c2nc3ccccc3nc12 | 8.96%
CCn1c(SCC(=O)Nc2cccc(OC)c2)nc2ccccc2c1=O | -47.1%
Cc1ccc(C(=O)N/C(=C\c2cccc([N+](=O)[O-])c2)C(=O)NCc2ccncc2)cc1 | -73.3%
C=CCNCC(O)COc1ccc(C(C)=O)cc1OC.O=C(O)C(=O)O (centres unmarked) | -6.16%
CCN(CC)S(=O)(=O)c1ccc(NC(=O)Cn2cnc3ccccc3c2=O)cc1 | -32.8%
OCC1CCCN(c2ncnc3scc(-c4ccccc4)c23)C1 (centres unmarked) | 3.73%
CC(=O)N1CCN(CC(=O)Nc2ccc(C)c(F)c2)CC1.Cl | 0.314%
CCOc1ccc(CCNC(=O)C2CCCN(S(=O)(=O)N3CCOCC3)C2)cc1OCC (centres unmarked) | 0.332%
Cc1nc(NCCN)c(C#N)c2c1COC(C)(C)C2 | 16%
CCN(CC)C(=O)C1CCCN(Cc2ccc3ccccc3c2)C1 (centres unmarked) | -19%
COc1cc(-c2nc(C(=O)NC3CCCCC3)cc3c2[nH]c2ccccc23)cc(OC)c1OC | -8.67%
CCCc1ccc(OCc2ccc(C(=O)N3CCN(c4ccccn4)CC3)o2)c(OC)c1 | -56.5%
CCOc1cc([C@@H]2C[C@H]3CN(c4ccccc4)C(=O)[C@]34CCCN24)ccc1OC | -10.4%
Cl.O=C(CCN1CCN(c2ccccc2F)CC1)c1ccc(Br)cc1 | -84.5%
